Polio RdRp inh – poliovirus RdRp elongation inhibitors, primary screen, biochemical, fluorescence polarization, total intensity | % elongation, % (compound at 16.7 µg/mL) | Genome polyprotein (Poliovirus type 1 (strain Mahoney)), P03300 | poliovirus polymerase elongation; active compounds read low | 150,000 compounds, 0.66% hits; in the data active means % elongation below about 90%
Target sequence (P03300 1749-2209 limits assumed): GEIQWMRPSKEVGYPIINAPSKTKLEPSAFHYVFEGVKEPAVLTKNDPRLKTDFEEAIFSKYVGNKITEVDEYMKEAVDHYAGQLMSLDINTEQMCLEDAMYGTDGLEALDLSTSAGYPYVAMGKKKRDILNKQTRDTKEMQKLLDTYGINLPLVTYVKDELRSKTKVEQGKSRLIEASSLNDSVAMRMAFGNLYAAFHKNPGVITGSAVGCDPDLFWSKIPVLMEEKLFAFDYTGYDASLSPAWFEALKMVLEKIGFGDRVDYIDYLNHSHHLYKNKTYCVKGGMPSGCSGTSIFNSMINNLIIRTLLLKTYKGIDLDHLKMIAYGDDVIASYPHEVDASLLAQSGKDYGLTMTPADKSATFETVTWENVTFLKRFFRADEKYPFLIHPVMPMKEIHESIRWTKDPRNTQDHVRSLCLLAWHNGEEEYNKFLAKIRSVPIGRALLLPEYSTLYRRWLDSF
AID504770 – growth inhibition of E. coli YBA685, primary screen, V. cholerae RctB inhibitors | E. coli YBA685 rctB-dependent plasmid, OD600 growth, 3 h; active compounds read low | z-score (no concentration beside the values) | 130,000 compounds, 0.27% hits | AID 504770, 2011; in the data active means z-score below about -2, passing the limit was not always enough
Mtb MbtI inh – MbtI salicylate synthase inhibitors, primary screen, biochemical, fluorescence intensity; inhibition, % (concentration not given with the values); P9WFX0; 100,000 compounds, 0.89% hits; purified MbtI enzyme, fluorescence intensity read-out; AID 493033, 2011; in the data active means inhibition mostly above about 56%, no sharp cut-off; inactive means mostly below about 77%
Mtb MenB inh – M. tuberculosis MenB inhibitors, primary screen, biochemical, absorbance; MenB enzyme assay, absorbance read-out; inhibition, % (concentration not given with the values); 1,4-dihydroxy-2-naphthoyl-CoA synthase (Mycobacterium tuberculosis (strain ATCC 25618 / …; 100,000 compounds, 0.43% hits; in the data active means inhibition above about 21%, passing the limit was not always enough
* = called active by the depositor; i = inactive; . = no result given; ! = repeats disagree. A selection: hits, their analogues and other compounds. The true share with any hit is near 1.4%.

SMILES | Polio RdRp inh | AID504770 | Mtb MbtI inh | Mtb MenB inh
c1ccc(N2CN3CN2CN3c2ccccc2)cc1 | 104 | 1.5 | -220 | -4
CCn1c(SC(C)c2nc3ccccc3s2)nnc1-c1cccc(S(=O)(=O)N2CCCC2)c1 (stereo not drawn) | 107 | 0.4 | 15 | -13
CCS(=O)c1ccccc1C(=O)NCc1ccc(C)cc1 (stereo not drawn) | 100 | -0.75 | 100* | -28
CC1=C(C)NC(=S)SC1 | 99 | 1.6 | 97* | -20
CCCN1CCCc2cc(CN)ccc21 | 26* | -0.5 | 31 | -77
Cc1ccc(C(=O)CSc2ncn[nH]2)c(C)c1 | 101 | 0.1 | 70* | -2
COc1cc(/C=C2/C(=O)NN(c3ccc(Cl)cc3)C2=O)ccc1OC(=O)c1ccco1 | 101 | -0.35 | 99* | -42
O=C1CSC(=S)N1c1cccc(O)c1 | . | -3.1* | . | .
O=S(=O)(c1ccc2oc(=S)n(CN3CCOCC3)c2c1)N1CCOCC1 | 62* | -0.3 | 77 | -2
CC(C)N(C(=O)NC(=O)Nc1ccc(C=C(C#N)C#N)cc1)S(C)(=O)=O | 88* | -0.25 | 13 | -143
CCOC(=O)c1cccc(NC(=O)c2oc3c(c2C)-c2nn(CC)cc2CC3)c1 | 64* | . | . | .
O=C1CNC(=O)N1Cc1ccc(F)cc1 | 99 | 1.6 | 1 | 34*
N#CSc1cnc(NC2CCCCC2)s1 | 94 | -0.4 | 74* | -178
O=C1C=CC(=O)N1c1cc(C(F)(F)F)ccc1Cl | 101 | 1.2 | 98* | .
Cc1ccc(S(=O)(=O)N=C2C=CC(=NS(=O)(=O)N(C)C)C=C2)cc1 | 104 | -1.4 | 97 | -19
CC(C)c1cc(N)on1 | 99 | -2.2* | -16 | -12
CCOc1ccc(N/C(N)=N/c2nc(C(F)(F)F)cc(C(F)(F)F)n2)cc1 | 101 | -0.2 | -5 | -13
CCCc1ccc(OC(C)C(=O)Nc2sc3c(c2C(=O)OC)CCCCC3)cc1 (stereo not drawn) | 86* | . | . | .
CC(Oc1ccc(Cl)cc1)C(=O)OCC(=O)Nc1ccc(F)cc1F (stereo not drawn) | 101 | -1.1 | -8 | .
Cc1ccc(-c2n[nH]c(=S)n2C)cc1 | 101 | 1.6 | 73 | 1
c1ccc(-c2ccc(-c3ccccn3)nc2)nc1 | . | -2.4* | . | .
Cn1ncc2c1ncn1nc(-c3ccncc3)nc21 | 100 | -0.35 | -6 | 10
COCCn1c(-c2ccccc2)nc(=S)c2c1CCCC2 | 100 | 1.4 | 12 | -2
CC1(C)Cc2ccccc2C2=NNC(=O)C2=N1 | 84* | -0.75 | 5 | 6
Clc1ccc(C2=NNC(=NCc3ccc4c(c3)OCO4)SC2)cc1 | 85* | -0.7 | 47 | -29
SMILES | Polio RdRp inh | AID504770 | Mtb MbtI inh | Mtb MenB inh
c1ccc(-c2cccc(-c3ccccn3)n2)nc1 | 113 | -1.4 | 6 | .
CCOc1ccc(C(=O)NC(C(=O)Nc2ccc(S(=O)(=O)N(C)C)cc2)C(C)C)cc1 (stereo not drawn) | 102 | -5* | 4 | -29
CCC1CCC(N2CCN(c3ccc(Cl)cc3)CC2)CC1 (stereo not drawn) | 99 | -0.25 | -16 | 8
COc1ccccc1-n1c(CSc2ccccn2)nc2ccccc2c1=O | 106 | 0.95 | . | -13
CC(Nc1ncnc2sc3c(c12)CCC3)C(=O)O (stereo not drawn) | 104 | -1 | 0 | -13
CCOC(=O)N1CCN(S(=O)(=O)c2ccccc2)CC1 | . | 0.25 | . | .
CN1C=C(c2ccccc2)N(c2ccccc2)C1 | 67* | 1.5 | . | -26
CCOC(=O)c1c(C)n(C)c2ccc(OCC)cc12 | 105 | 0 | . | -26
NS(=O)(=O)c1ccc(-n2ncc(Cl)c(Cl)c2=O)cc1 | 86* | 0.05 | 3 | -7
Cc1ccc(C(=O)CSC2=NCCCCC2)cc1 | 93 | -0.85 | 16 | 33*
CCCn1c2ccc(F)cc2c2nc3n(c(=O)c21)CCS3 | 101 | -0.25 | 90 | 16
Cc1cccc(C(=O)NCc2nc(-c3ccccc3Cl)no2)c1 | 103 | -0.2 | -3 | -17
O=C(Nc1ccccc1)C(=S)NCc1ccco1 | 102 | 0.8 | 3 | -21
COC(=O)c1cc(S(=O)(=O)N2CCn3c2nc2ccccc23)c[nH]1 | 100 | -0.4 | -8 | 3
CCC(Sc1c[nH]c2ccccc12)C(=O)O (stereo not drawn) | 99 | -0.15 | -5 | 15
Cc1onc(-c2ccccc2)c1C(=O)OCC(=O)c1ccc2[nH]c(=O)[nH]c2c1 | 76* | -0.8 | 2 | -18
O=C(Nc1ccc(Cl)cc1Cl)c1c(O)c2c(n(Cc3ccco3)c1=O)CCCC2 | 103 | 0.15 | . | -3
CCC(=O)n1nc(-c2ccco2)nc1SCc1ccccc1 | 101 | -1.2 | -10 | -6
Cc1ccc(NC(=O)Cn2cc(C#N)c3ccccc32)cc1 | 102 | 1.8 | 3 | 56*
N#Cc1c(NC(=O)/C=C/c2cccs2)sc2c1CCC2 | . | -0.45 | . | .
CCOC(=O)c1cnc2ccccn2c1=O | 103 | 1.1 | 105 | 11
O=C(Nc1nccs1)C1CCN(S(=O)(=O)c2cccnc2)CC1 | . | -0.75 | . | .
COc1ccc(S(=O)(=O)N=S(C)(=O)c2ccc(C)cc2)cc1 (stereo not drawn) | . | -1.4 | . | .
CCOC(=O)c1c(N)sc2ccccc12 | . | -0.1 | . | .
COc1cccc(C(O)C(F)(F)F)c1 (stereo not drawn) | 100 | 0.8 | 8 | 29*
SMILES | Polio RdRp inh | AID504770 | Mtb MbtI inh | Mtb MenB inh
COC(=O)C1=C(N)OC2=C(C(=O)CCC2)C1c1ccc(OC)cc1 (stereo not drawn) | 101 | 1.6 | 4 | 37*
COc1ccc(C(=O)n2c(=S)nc3cc(C)ccn32)cc1 | 79* | 1.9 | . | -16
Cc1nnc(SCc2cccc(C(=O)c3ccccc3)c2)[nH]c1=O | 100 | -0.7 | 55* | -15
CCOC(=O)COc1ccccc1C#N | . | -1.1 | . | .
Cc1cc(C)c2[nH]c(O)c(N=NC(=S)NCC3CCCO3)c2c1 (stereo not drawn) | 97 | 0.05 | -14 | -20
CC(C)(C)C1=NN(c2nc3ccc(Cl)cc3s2)C(=O)C1 | 106 | 1.4 | 60* | 9
COc1cccc(C2CC(=O)N(c3ccccc3)C3=C2C(=O)CCC3)c1OC (stereo not drawn) | 101 | -0.45 | 13 | 19
S=C=NCCn1ccc2ccccc21 | 102 | -3.8* | 93* | -77
O=C(Cc1coc2cc3c(cc12)CCC3)OC1CCCCC1=O (stereo not drawn) | 101 | -1 | -4 | -28
N#CC(C#N)=Cc1ccc(O)c(Cl)c1 | 100 | -0.8 | 61* | i
